Common to all, as to assay: PBM; 200 nM protein, PBS
Common to all, as to settings: dsDNA, one strand shown

The target in experiment [1] is HOXC10 (Homo sapiens, UniProt Q9NYD6 254-340).
The target of experiment [2] is HOXC10 (Homo sapiens, UniProt Q9NYD6 254-340, K271E).
The target in experiment [3] is T1, NKX2-6 (Homo sapiens, UniProt A6NCS4 118-204).
T1 sequence: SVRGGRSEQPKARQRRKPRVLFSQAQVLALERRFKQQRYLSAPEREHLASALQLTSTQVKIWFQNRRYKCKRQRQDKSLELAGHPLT

In experiment [4] the target is T2, NKX2-6 (Homo sapiens, UniProt A6NCS4 118-204, F151L).
T2 sequence: T1 sequence with F34L

The target in experiment [5] is HOXD13 (Homo sapiens, UniProt P35453 263-343, T313R).
Experiment [6] concerns the target HOXC9 (Homo sapiens, UniProt P31274 178-260, R222W).
For experiment [7], the target named is HOXD13 (Homo sapiens, UniProt P35453 263-343).
The target of experiment [8] is HOXD13 (Homo sapiens, UniProt P35453 263-343, T313A).
Experiment [9] concerns the target PITX2 (Homo sapiens, UniProt Q99697 72-157).

Substitutions are numbered along the chain they refer to.

Chain of HOXC10 (Homo sapiens, UniProt Q9NYD6 254-340) (Q9NYD6 254-340): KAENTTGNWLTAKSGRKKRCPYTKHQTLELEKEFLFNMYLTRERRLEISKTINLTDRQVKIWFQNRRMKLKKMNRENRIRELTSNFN
Chain of HOXC10 (Homo sapiens, UniProt Q9NYD6 254-340, K271E) (Q9NYD6 254-340 K271E): as the sequence (Q9NYD6 254-340) above, with K18E counted along it
Chain of HOXD13 (Homo sapiens, UniProt P35453 263-343, T313R) (P35453 263-343 T313R): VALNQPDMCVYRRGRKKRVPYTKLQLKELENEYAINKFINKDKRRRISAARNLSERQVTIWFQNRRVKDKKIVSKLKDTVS
Chain of HOXD13 (Homo sapiens, UniProt P35453 263-343, T313A) (P35453 263-343 T313A): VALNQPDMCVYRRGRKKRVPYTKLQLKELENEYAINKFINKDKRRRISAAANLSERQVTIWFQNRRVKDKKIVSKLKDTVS
Chain of HOXD13 (Homo sapiens, UniProt P35453 263-343) (P35453 263-343): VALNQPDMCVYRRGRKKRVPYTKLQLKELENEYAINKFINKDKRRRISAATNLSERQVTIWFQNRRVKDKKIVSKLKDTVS
Chain of HOXC9 (P31274 178-260 R222W): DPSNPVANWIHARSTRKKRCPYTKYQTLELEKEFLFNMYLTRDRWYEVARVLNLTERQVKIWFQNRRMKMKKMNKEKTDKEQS

As for CAGAGGGA, the binding signal in [1] is 10.1 upbm affinity estimate (log intensity, higher = more binding, comparable within an allelic series); in experiment [2] it was 10.1 upbm affinity estimate (log intensity, higher = more binding, comparable within an allelic series).
On to ATCATACA, for which the binding signal in experiment [1] was 10.9 upbm affinity estimate (log intensity, higher = more binding, comparable within an allelic series); in experiment [2] it was 10.8 upbm affinity estimate (log intensity, higher = more binding, comparable within an allelic series).
With GTCCCGCA, the binding signal is 10.1 upbm affinity estimate (log intensity, higher = more binding, comparable within an allelic series) in [1]; 9.41 upbm affinity estimate (log intensity, higher = more binding, comparable within an allelic series) in [3]; 10.1 upbm affinity estimate (log intensity, higher = more binding, comparable within an allelic series) in [2]; 9.36 upbm affinity estimate (log intensity, higher = more binding, comparable within an allelic series) in experiment [4].
GACGATTA: the binding signal in experiment [1] is 11.2 upbm affinity estimate (log intensity, higher = more binding, comparable within an allelic series); in [2], 11.1 upbm affinity estimate (log intensity, higher = more binding, comparable within an allelic series).
For the sequence CTTAAATA, the binding signal in [1] was 10.9 upbm affinity estimate (log intensity, higher = more binding, comparable within an allelic series); in experiment [2], 10.7 upbm affinity estimate (log intensity, higher = more binding, comparable within an allelic series).
As to CGTGAATA, the binding signal in [1] is 10.7 upbm affinity estimate (log intensity, higher = more binding, comparable within an allelic series); in experiment [2], 10.7 upbm affinity estimate (log intensity, higher = more binding, comparable within an allelic series).
As for ATAAAAAT, the binding signal in [1] was 12.2 upbm affinity estimate (log intensity, higher = more binding, comparable within an allelic series); in experiment [5], 10.7 upbm affinity estimate (log intensity, higher = more binding, comparable within an allelic series); in experiment [2], 11.7 upbm affinity estimate (log intensity, higher = more binding, comparable within an allelic series); in experiment [6], 11.2 upbm affinity estimate (log intensity, higher = more binding, comparable within an allelic series).
Regarding AAAGATAT, the binding signal in [1] was 10.9 upbm affinity estimate (log intensity, higher = more binding, comparable within an allelic series); in experiment [7] it was 10.8 upbm affinity estimate (log intensity, higher = more binding, comparable within an allelic series); in experiment [8] it was 10.9 upbm affinity estimate (log intensity, higher = more binding, comparable within an allelic series).
For AGGAGTGG, the binding signal is 9.97 upbm affinity estimate (log intensity, higher = more binding, comparable within an allelic series) in experiment [1] and 9.99 upbm affinity estimate (log intensity, higher = more binding, comparable within an allelic series) in experiment [2].
Turning to AGAAAAAG, the binding signal was 10 upbm affinity estimate (log intensity, higher = more binding, comparable within an allelic series) in experiment [1] and 10.1 upbm affinity estimate (log intensity, higher = more binding, comparable within an allelic series) in [2].
As for AGCAGGGC, the binding signal in experiment [1] is 10.1 upbm affinity estimate (log intensity, higher = more binding, comparable within an allelic series); in experiment [2], 10.1 upbm affinity estimate (log intensity, higher = more binding, comparable within an allelic series).
On to AGCTCTGC, for which the binding signal in experiment [1] was 9.99 upbm affinity estimate (log intensity, higher = more binding, comparable within an allelic series); in experiment [2] it was 9.97 upbm affinity estimate (log intensity, higher = more binding, comparable within an allelic series).
In the case of AGATAATG, the binding signal was 11.3 upbm affinity estimate (log intensity, higher = more binding, comparable within an allelic series) in experiment [1] and 11.2 upbm affinity estimate (log intensity, higher = more binding, comparable within an allelic series) in experiment [2].
As for ACATAAGT, the binding signal in [1] was 10.9 upbm affinity estimate (log intensity, higher = more binding, comparable within an allelic series); in [9], 9.71 upbm affinity estimate (log intensity, higher = more binding, comparable within an allelic series); in experiment [2], 10.8 upbm affinity estimate (log intensity, higher = more binding, comparable within an allelic series).
Regarding CTCGGGAA, the binding signal in experiment [1] was 10.1 upbm affinity estimate (log intensity, higher = more binding, comparable within an allelic series); in [2], 10 upbm affinity estimate (log intensity, higher = more binding, comparable within an allelic series).
Consider GAGCTGCC, for which the binding signal is 9.9 upbm affinity estimate (log intensity, higher = more binding, comparable within an allelic series) in [1] and 9.88 upbm affinity estimate (log intensity, higher = more binding, comparable within an allelic series) in experiment [2].
In the case of CGCCAGCG, the binding signal in experiment [1] was 10 upbm affinity estimate (log intensity, higher = more binding, comparable within an allelic series); in experiment [2], 9.94 upbm affinity estimate (log intensity, higher = more binding, comparable within an allelic series).
In the case of AATGGTCC, the binding signal is 11 upbm affinity estimate (log intensity, higher = more binding, comparable within an allelic series) in [1] and 10.9 upbm affinity estimate (log intensity, higher = more binding, comparable within an allelic series) in experiment [2].
In the case of AACCTGCC, the binding signal is 10.1 upbm affinity estimate (log intensity, higher = more binding, comparable within an allelic series) in [1]; 7.89 upbm affinity estimate (log intensity, higher = more binding, comparable within an allelic series) in experiment [9]; 10.1 upbm affinity estimate (log intensity, higher = more binding, comparable within an allelic series) in experiment [2].
In the case of CCCGTAAA, the binding signal in experiment [1] was 11.3 upbm affinity estimate (log intensity, higher = more binding, comparable within an allelic series); in experiment [5] it was 10.6 upbm affinity estimate (log intensity, higher = more binding, comparable within an allelic series); in experiment [7], 11.9 upbm affinity estimate (log intensity, higher = more binding, comparable within an allelic series); in experiment [8], 11.6 upbm affinity estimate (log intensity, higher = more binding, comparable within an allelic series).
Consider GAAGCTGC, for which the binding signal was 10.1 upbm affinity estimate (log intensity, higher = more binding, comparable within an allelic series) in [1] and 10 upbm affinity estimate (log intensity, higher = more binding, comparable within an allelic series) in experiment [2].
Take GGCGCAAA: the binding signal in experiment [1] was 10.1 upbm affinity estimate (log intensity, higher = more binding, comparable within an allelic series); in experiment [2], 10.1 upbm affinity estimate (log intensity, higher = more binding, comparable within an allelic series).
